Data on eight molecules can be found in PubChem BioAssay (Tox21).

A number with no mark means an inactive call. Inconclusive results are not listed. Activity calls are given as the source filed them. Unless noted, calls come from the whole dose curve; as a rule, active = well fitted curve in the direction sought with a large enough effect in the repeat runs; inconclusive = weak or mixed curves; inactive = no such curve, though single readings can be large; an effect the other way counts as inactive or inconclusive.

Test [1] can be described thus: qHTS assay to identify small molecule agonists of the estrogen receptor alpha (ER-alpha) signaling pathway in the presence of an antagonist - cell viability counter screen (AID 1259386).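 Note: series mostly up to about 92 µM; cells exposed to compounds for 22 h at 37 °C before the viability read; nearly all actives have a fitted effect of over 30% in size.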 The essentials:
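In this counter screen, compound effects on VM7Luc4E2 viability were tested in the presence of the antagonist ICI-182,780 at 10.0nM final. Compounds were dosed at 15 concentrations, exposure lasted 22hr, and the CellTiter-Fluor signal was read.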

The target of test [2] is Progesterone receptor (Homo sapiens) (UniProt P06401). The test is described as follows: qHTS assay to identify small molecule agonists of the progesterone receptor (PR) signaling pathway (AID 1346784; calls by dose curve; note: nearly all actives have a fitted effect of over 30% in size). The essentials: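 Beta-lactamase reporter read-out: after 16 hr compound treatment at 37C and a further 2 hr at room temperature with LiveBLAzer B/G FRET substrate, fluorescence was measured in PR-UAS-bla HEK 293T cells grown in 2% charcoal-stripped serum.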
Sequence of Progesterone receptor (Homo sapiens) (P06401 whole entry, looked up): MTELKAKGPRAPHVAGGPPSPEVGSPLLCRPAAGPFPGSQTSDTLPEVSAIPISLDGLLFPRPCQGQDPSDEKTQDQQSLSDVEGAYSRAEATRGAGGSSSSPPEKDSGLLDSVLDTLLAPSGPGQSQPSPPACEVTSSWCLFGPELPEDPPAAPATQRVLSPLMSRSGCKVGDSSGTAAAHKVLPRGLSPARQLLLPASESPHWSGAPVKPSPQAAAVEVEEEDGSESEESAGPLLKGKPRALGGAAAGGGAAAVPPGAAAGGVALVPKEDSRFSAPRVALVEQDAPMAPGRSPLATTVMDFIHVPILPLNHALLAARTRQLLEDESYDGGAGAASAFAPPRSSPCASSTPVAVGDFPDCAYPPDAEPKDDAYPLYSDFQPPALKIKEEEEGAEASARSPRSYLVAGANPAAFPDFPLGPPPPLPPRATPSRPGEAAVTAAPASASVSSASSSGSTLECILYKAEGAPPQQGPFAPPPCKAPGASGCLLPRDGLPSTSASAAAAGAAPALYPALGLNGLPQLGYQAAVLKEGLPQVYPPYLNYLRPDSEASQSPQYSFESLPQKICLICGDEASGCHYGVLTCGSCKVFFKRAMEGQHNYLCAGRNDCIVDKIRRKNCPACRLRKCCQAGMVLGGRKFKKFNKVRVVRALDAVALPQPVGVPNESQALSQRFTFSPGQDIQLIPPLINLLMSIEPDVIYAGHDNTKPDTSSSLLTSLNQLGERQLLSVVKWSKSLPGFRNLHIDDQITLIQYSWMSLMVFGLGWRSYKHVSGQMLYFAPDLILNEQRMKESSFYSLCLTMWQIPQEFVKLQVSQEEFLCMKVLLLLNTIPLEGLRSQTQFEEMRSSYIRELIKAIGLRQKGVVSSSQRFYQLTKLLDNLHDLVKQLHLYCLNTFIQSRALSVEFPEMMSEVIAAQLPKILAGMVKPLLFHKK

Test [3] shares this target. In words: qHTS assay to identify small molecule antagonists of the progesterone receptor (PR) signaling pathway (AID 1346795; active = well fitted inhibition curve with a large enough effect in the signal ratio in the repeat runs, not every such curve was filed as active; the % refers to the signal ratio; note: potency is the fitted concentration of half-maximal effect). The essentials: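 Read-out is fluorescence from the LiveBLAzer B/G FRET substrate, cleaved by a UAS-controlled beta-lactamase in PR-UAS-bla HEK293T cells after 16 hr exposure to compound plus 1 nM promegestone (final), followed by 2 hr at room temperature.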

The nature of test [4]: qHTS assay to identify small molecule antagonists of the progesterone receptor (PR) signaling pathway - cell viability counter screen (AID 1346798). Note: series mostly up to about 92 µM; nearly all actives have a fitted effect of over 50% in size. The essentials: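 HEK293T PR-UAS-bla, 2% charcoal-stripped FBS; 4 hr pre-plate; cpd + R5020, 16 h 37C; LiveBLAzer read first; then CellTiter-Glo 30 min RT, luminescence.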
Test [5] is described as follows: qHTS assay to identify small molecule agonists of the progesterone receptor (PR) signaling pathway - cell viability counter screen (AID 1346799; calls by dose curve; note: nearly all actives have a fitted effect of over 45% in size). The essentials:
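Luminescence from CellTiter-Glo, added after the beta-lactamase FRET read in the same wells, gave cytotoxicity in PR-UAS-bla HEK293T cells treated with compounds for 16 hr at 37C.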

A short description of test [6]: qHTS assay to identify small molecule antagonists of the TGF-beta/Smad signaling pathway - cell viability counter screen (AID 1346824). Note: nearly all actives have a fitted effect of over 50% in size. The essentials: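 Cytotoxicity counter-screen run in the same wells as the beta-lactamase Smad reporter read: CellTiter-Glo luminescence after 30 min at room temperature. HEK 293T SBE-bla cells had 5 hr compound exposure at 37 C with TGF-beta1 (0.25 ng/mL stock).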

The nature of test [7]: qHTS assay to identify small molecule agonists of the TGF-beta/Smad signaling pathway (AID 1346859; active = well fitted activation curve with a large enough effect in the signal ratio in the repeat runs, not every such curve was filed as active; the % refers to the signal ratio; note: series mostly up to about 77 µM). The essentials: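 SBE-bla HEK 293T, 4,000 cells/well, plated o/n; cpd in DMSO, 5 hr, 37 C/5% CO2; B/G FRET substrate 2 hr RT; ex 405, em 460/530 nm.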
Test [8] concerns the target Thyrotropin-releasing hormone receptor (Homo sapiens) (UniProt P34981). The test is described as follows: qHTS assay to identify small molecule antagonists of the thyrotropin-releasing hormone receptor (TRHR) signaling pathway (AID 1346877; active = well fitted inhibition curve with a large enough effect in the repeat runs, not every such curve was filed as active; note: series mostly up to about 51 µM). The essentials: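 Kinetic fluorescence (3 min, 1 s resolution) following stimulation with TRH at 1 nM final; HEK293 cells bearing human TRHR; 5 min compound preincubation at RT; concentration-response over 15 points, triplicates.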

The target is the same in test [9]. The test is described as follows: qHTS assay to identify small molecule agonists of the thyrotropin-releasing hormone receptor (TRHR) signaling pathway (AID 1346891; calls by dose curve; note: series mostly up to about 58 µM). The essentials:
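Intracellular calcium rise, read as fluorescence every second for 3 min, served as the agonist signal in dye-loaded HEK293 cells expressing TRHR; each compound ran at 15 concentrations in triplicate.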

Test [10] in a line: Caspase-3/7 induction in CHO-K1 cells by small molecules, qHTS cell viability counter screen (AID 1346979). Note: nearly all actives have a fitted effect of over 35% in size. The essentials: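 Cells (CHO-K1, wild type) are plated at 1,500 per well and incubated 5hr. Test compounds in DMSO are then pinned in, followed by 16hr at 37C and 5% CO2. Viability is read by CellTiter-Fluor fluorescence after 1hr.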
The nature of test [11]: Caspase-3/7 induction in CHO-K1 cells by small molecules, qHTS assay (AID 1346980). Note: nearly all actives have a fitted effect of over 15% in size. The essentials: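 Luminescent Caspase-Glo 3/7 read (30min, room temperature) quantified apoptosis induction. Cells were wild-type CHO-K1, treated with compound for 17hr at 37 C and 5% CO2.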
Test [12] is described as follows: Caspase-3/7 induction in HepG2 cells by small molecules, qHTS cell viability counter screen (AID 1346981). Note: series mostly up to about 92 µM; nearly all actives have a fitted effect of over 30% in size. The essentials: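 In this quantitative HTS counter screen, compounds delivered in DMSO were left on unmodified HepG2 cells for 16 hr at 37 C. Viability was then determined fluorometrically with CellTiter-Fluor, in parallel with caspase-3/7 induction in the same wells.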

For test [13], the target named is Nuclear receptor subfamily 1 group I member 2 (Rattus norvegicus) (UniProt Q9R1A7). The test is described as follows: Rat pregnane X receptor (rPXR) activation by small molecules, qHTS assay (AID 1346983). Note: nearly all actives have a fitted effect of over 20% in size. Particulars: rPXR luciferase reporter cells, One-Glo luminescence, 24 h; max activation: stronger effect = higher value. The essentials: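 Luminescent readout (One-Glo luciferase, 30 min room temperature) followed 24 hr compound treatment at 37 C of rPXR cells plated 2,000 per well and preincubated 5hr; qHTS format with compounds delivered in DMSO.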
Sequence of Nuclear receptor subfamily 1 group I member 2 (Rattus norvegicus) (Q9R1A7 whole entry, looked up): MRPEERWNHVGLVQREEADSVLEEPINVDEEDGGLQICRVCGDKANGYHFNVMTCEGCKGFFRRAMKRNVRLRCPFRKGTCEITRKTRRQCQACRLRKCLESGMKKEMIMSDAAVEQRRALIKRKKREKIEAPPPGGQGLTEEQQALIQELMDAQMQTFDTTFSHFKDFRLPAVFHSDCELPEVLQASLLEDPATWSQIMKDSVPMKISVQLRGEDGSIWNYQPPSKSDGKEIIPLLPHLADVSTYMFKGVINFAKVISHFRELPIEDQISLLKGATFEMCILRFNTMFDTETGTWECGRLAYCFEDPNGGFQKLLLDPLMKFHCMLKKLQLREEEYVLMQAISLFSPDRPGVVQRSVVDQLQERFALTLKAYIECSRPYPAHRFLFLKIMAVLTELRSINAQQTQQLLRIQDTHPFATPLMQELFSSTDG

Test [14] concerns the target Nuclear receptor subfamily 1 group I member 2 (Homo sapiens) (UniProt O75469). In words: CYP3A4 induction through human pregnane X receptor (PXR) by small molecules, qHTS assay (AID 1346984). Note: nearly all actives have a fitted effect of over 40% in size. The essentials: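 Induction measured in HepG2-based DPX-2 cells co-expressing human PXR and a CYP3A4 promoter-driven luciferase. After a 24-hour compound exposure, cells received CYP3A4 luciferin substrate at 3uM final for 3 hours, and light output was then recorded.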

For test [15] the target is unchanged. In words: Human pregnane X receptor (PXR) activation by small molecules, qHTS assay (AID 1346985). Note: nearly all actives have a fitted effect of over 40% in size. The essentials: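 DPX-2 cells (HepG2 co-transfected with a PXR response element and a CYP3A4-promoter luciferase construct) were seeded at 2,000 per well, rested 5 hr at 37C, then exposed to DMSO-dissolved compounds for 24 hr. Activation was read as luciferase luminescence.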

Test [16] addresses Cytochrome P450 2D6 (Homo sapiens) (UniProt P10635). In words: Cytochrome P450 Family 2 Subfamily D Member 6 (CYP2D6) small molecule antagonists: luciferase reporter qHTS assay (AID 1671196). Note: nearly all actives have a fitted effect of over 50% in size. Note: potency is the fitted concentration of half-maximal effect. The essentials: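 Test chemicals meet CYP2D6 plus proluciferin substrate (10 min, RT); NADPH regenerating solution then drives turnover for 1 h. Detection reagent halts the reaction; luminescence measured after 20 min.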

The nature of test [17]: Caspase-3/7 induction in HepG2 cells by small molecules, qHTS assay (AID 1346978). Note: nearly all actives have a fitted effect of over 15% in size. The essentials: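 Caspase-3/7 induction was measured by Caspase-Glo 3/7 luminescence (30 min, room temperature) after a 17 hr compound exposure of wild-type HepG2 cells seeded at 2,000 per well and pre-incubated 5 hr.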
Test [18] deals with Nuclear receptor subfamily 1 group I member 2 (Homo sapiens) (UniProt O75469). In words: Human pregnane X receptor (PXR) small molecule agonists, qHTS assay (AID 1346982). Note: nearly all actives have a fitted effect of over 35% in size. Note: potency is the fitted concentration of half-maximal effect. The essentials:
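Reporter HepG2 cells expressing PXR-Luc are cultured in charcoal-stripped FBS (5%), treated with compounds for 24 hr at 37 C, and assayed by ONE-Glo luminescence after 30 min at room temperature.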

Test [19] in a line: qHTS assay to identify small molecule agonists of the TGF-beta/Smad signaling pathway - cell viability counter screen (AID 1346829). Note: top concentration of the series differs between compounds; nearly all actives have a fitted effect of over 45% in size. The essentials: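 Here the cytotoxicity of library compounds is measured in SBE-bla HEK 293T cells treated for 5 hr, using CellTiter-Glo added to wells already read for the beta-lactamase reporter.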
A short description of test [20]: Human pregnane X receptor (PXR) small molecule agonists, qHTS cell viability counter screen (AID 1346977). Note: nearly all actives have a fitted effect of over 50% in size. Note: potency is the fitted concentration of half-maximal effect. The essentials: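 PXR-Luc HepG2, 2,000 cells/well, 5% charcoal-stripped FBS; 5hr settle; cpd 24hr, 37C/5% CO2; CellTiter-Fluor at 23hr, read 1hr later (fluorescence).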
% is set by controls: 0 for no effect and ±100 for the full control effect.

Sequence of Thyrotropin-releasing hormone receptor (Homo sapiens) (P34981 whole entry, looked up): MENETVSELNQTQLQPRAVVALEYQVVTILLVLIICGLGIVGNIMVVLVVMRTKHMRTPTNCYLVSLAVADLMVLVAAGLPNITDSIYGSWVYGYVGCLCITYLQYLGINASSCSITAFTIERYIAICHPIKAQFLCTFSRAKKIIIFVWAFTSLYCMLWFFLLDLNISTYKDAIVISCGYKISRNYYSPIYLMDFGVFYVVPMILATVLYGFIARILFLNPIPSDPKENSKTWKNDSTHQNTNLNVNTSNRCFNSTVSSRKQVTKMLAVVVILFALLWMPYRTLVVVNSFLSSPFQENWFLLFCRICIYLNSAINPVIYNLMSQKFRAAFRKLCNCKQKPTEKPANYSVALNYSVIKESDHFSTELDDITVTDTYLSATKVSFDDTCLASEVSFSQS
Sequence of Nuclear receptor subfamily 1 group I member 2 (Homo sapiens) (O75469 whole entry, looked up): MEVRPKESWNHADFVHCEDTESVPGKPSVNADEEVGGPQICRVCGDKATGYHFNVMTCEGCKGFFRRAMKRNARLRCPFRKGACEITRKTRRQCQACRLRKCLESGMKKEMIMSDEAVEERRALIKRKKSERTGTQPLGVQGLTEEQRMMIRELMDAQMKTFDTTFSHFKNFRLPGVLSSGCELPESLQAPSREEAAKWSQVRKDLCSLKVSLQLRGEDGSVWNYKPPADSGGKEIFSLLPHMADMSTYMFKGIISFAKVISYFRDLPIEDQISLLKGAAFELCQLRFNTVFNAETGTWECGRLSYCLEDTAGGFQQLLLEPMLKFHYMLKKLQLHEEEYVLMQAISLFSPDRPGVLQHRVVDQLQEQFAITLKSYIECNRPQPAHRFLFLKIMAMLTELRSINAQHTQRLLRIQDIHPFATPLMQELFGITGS
Sequence of Cytochrome P450 2D6 (Homo sapiens) (P10635 whole entry, looked up): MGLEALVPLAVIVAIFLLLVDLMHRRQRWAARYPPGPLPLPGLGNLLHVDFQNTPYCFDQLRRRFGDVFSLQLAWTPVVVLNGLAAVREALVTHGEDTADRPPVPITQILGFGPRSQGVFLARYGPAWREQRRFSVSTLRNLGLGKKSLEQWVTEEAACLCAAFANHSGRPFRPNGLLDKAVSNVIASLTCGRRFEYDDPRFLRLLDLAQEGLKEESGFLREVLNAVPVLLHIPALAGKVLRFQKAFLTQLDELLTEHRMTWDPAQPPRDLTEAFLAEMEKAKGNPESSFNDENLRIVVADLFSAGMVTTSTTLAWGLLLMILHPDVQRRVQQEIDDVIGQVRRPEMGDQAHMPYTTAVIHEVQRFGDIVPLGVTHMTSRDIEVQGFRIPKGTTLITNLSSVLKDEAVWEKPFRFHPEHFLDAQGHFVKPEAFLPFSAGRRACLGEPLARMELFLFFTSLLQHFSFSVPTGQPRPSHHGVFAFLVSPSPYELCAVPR

In the case of `CN1CCN(C(c2ccccc2)c2ccccc2)CC1`, the Potency result in [1], in test [2], in test [3], in test [4], in [5] and in [6] was “inactive” each time. Further, the Potency entry in test [7], in [9], in test [10], in [11], in [12] and in [14] was “inactive” in each case. In test [15], the Potency entry was “inactive”. For the same molecule, the result in test [8] was inactive. Further, in test [13], the max activation is -2.77%. Further, in test [16], the Potency was 4.9 µM (active).

For `CCOC(=O)C1=C[C@]2(CC)CCCN3CCc4c(n1c1ccccc41)[C@@H]32`, the Potency entry in test [1], in [2], in test [4], in test [5], in test [6] and in test [7] was “inactive” each time. For the same molecule, the Potency result in test [9], in [17], in [11] and in test [12] was “inactive” throughout. For the same molecule, the Potency in test [3] was 23.7 µM (active); in test [18], 2.37 µM (active); in test [16], 2.75 µM (active). Moreover, the outcome in test [8] was inactive.

Take `COc1cc2nc(N3CCN(C(=O)C4COc5ccccc5O4)CC3)nc(N)c2cc1OC` (stereo not given): the Potency entry in [1], in test [2], in test [3], in test [5], in [6] and in [7] was “inactive” each time. The Potency result in [17] and in test [16] was “inactive” each time. The result in [19] was inactive. Further, the Potency in test [20] is 26.6 µM (active). Moreover, in [13], the max activation was -0.947%.

Take `COc1cc2nc(Cl)nc(N)c2cc1OC`: the Potency entry in [1], in test [2], in test [3], in test [4], in test [6] and in [7] was “inactive” in each case. The Potency result in [9], in [20], in test [17], in [10], in test [11] and in test [12] was “inactive” throughout. In addition, the Potency entry in test [18] and in [16] was “inactive” in each case. The molecule was called inactive in [19] and in test [8].

For the molecule `O=C(NCCO[N+](=O)[O-])c1cccnc1`, the Potency entry in test [1], in test [2], in test [3], in test [4], in test [5] and in test [6] was “inactive” throughout. The Potency entry in test [9], in test [20], in test [17], in test [10], in test [11] and in test [12] was “inactive” throughout. Besides, the outcome in [19] and in test [8] was inactive. In addition, in test [13], the max activation was -6.7%.

As to `CCOc1ccc(O)cc1`, the Potency result in test [1], in test [2], in [3], in test [4], in [5] and in test [6] was “inactive” throughout. Moreover, the Potency result in test [7], in [9], in test [20], in [17], in test [10] and in test [11] was “inactive” each time. Further, the Potency result in test [12] and in test [16] was “inactive” throughout. Further, in test [8], the outcome was inactive.

For the molecule `OCCNCc1ccccc1`, the Potency entry in [1], in test [2], in test [3], in [5], in test [6] and in test [7] was “inactive” in each case. For the same molecule, the Potency result in [9], in test [20], in [17], in test [10], in test [12] and in [18] was “inactive” each time. Moreover, the call in [19] and in test [8] was inactive. For the same molecule, in test [16], the Potency is 35.6 µM (active).

`CCCCO`: the Potency entry in test [1], in [2], in test [3], in test [4], in [5] and in test [6] was “inactive” throughout. The Potency result in [7], in [17], in test [10], in [11] and in test [12] was “inactive” each time. Besides, the call in test [19] was inactive. Further, the max activation in test [13] was -3.27%.
